Hits are enriched below; roughly 1.3% of the tested compounds scored in any of these assays.
LYPLA2 inh – LYPLA2 (human) inhibition in PME1 counter-screen; O95372; recombinant LYPLA2, FP-Rh probe fluorescence polarization; inhibition, % at 5.9 µM; actives 0.38% (n = 320,000);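 active = inhibition above the screen-wide mean plus 3 SD, limit set per campaign, cut at about 26% in these data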;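 also: 0% = LYPLA2 with DMSO and 100% = wells lacking LYPLA2 enzyme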
LYPLA1 inh – blocks human lysophospholipase 1, a PME1 counter-screen; actives 0.16% (n = 320,000); inhibition, % at 5.9 µM; recombinant LYPLA1, FP-Rh probe fluorescence polarization;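 active = inhibition above the mean of all tested compounds plus 3 SD, set per campaign, cut at about 14% in these data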;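 also: inhibitors block serine hydrolase probe labeling of LYPLA1 so polarization falls; 0% = enzyme with DMSO and 100% = wells lacking LYPLA1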
Fam108B counter – counter-screen for RBBP9 inhibitors: inhibitors of mouse Fam108B. recombinant Fam108B, FP-Rh probe fluorescence polarization. inhibition, % at 9.51 µM. actives 0.33% (n = 300,000);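 active = inhibition above the screen mean inhibition plus 3 SD, computed separately per campaign, cut at about 18% in these data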;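 also: inhibitors lower polarization as less probe binds the enzyme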
PME-1 inh – blocks human protein phosphatase methylesterase 1; inhibition, % at 5.9 µM; AID 2130; actives 0.53% (n = 320,000); recombinant PME-1, FP-Rh probe fluorescence polarization;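 active = inhibition above the campaign mean of all compounds plus 3 SD, cut at about 26% in these data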;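 also: competitive labeling of PME-1 active site by serine hydrolase directed probe; 0% = PME-1 with DMSO and 100% = wells lacking PME-1 enzyme; inhibitors block probe labeling so polarization falls and inhibition rises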
PREPL inh – human PREPL enzyme inhibition. Q4J6C6. recombinant PREPL, fluorescence polarization activity-based probe. inhibition, % at 5.96 µM. actives 0.68% (n = 320,000). AID 2751; in the data active = inhibition above about 43%;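 also: 0% = enzyme with DMSO and 100% = wells lacking enzyme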
* hit, by the source's call; . = no result given.

SMILES | LYPLA2 inh | LYPLA1 inh | Fam108B counter | PME-1 inh | PREPL inh
COc1ccc(-c2[nH]c3ccccc3c2SCCN)cc1 | -2 | -1 | 2 | 7 | 55*
CCCCN(C)CCN1C(=O)C2C(C(=O)Nc3cccc(OC)c3)C3C=CC2(O3)C1C(=O)NC1CCCCC1C (configuration not stated) | 3 | -3 | 0 | -2 | 15
COc1ccccc1NC(=O)c1cc2ccc(O)cc2o/c1=N\O | 7 | 2 | 16 | 27* | 19
C=CCc1c(C)[nH]c2c(OC)cccc2c1=S | -4 | -1 | 2 | 3 | 7
CC(=O)c1ccc(NC(=O)C(C)N2CCN(C/C=C/c3ccccc3)CC2)cc1 (configuration not stated) | 5 | 4 | -18 | 4 | -20
COc1ccc(NC(=O)COC(=O)c2c(-c3ccccc3)noc2C)cc1 | -9 | -2 | -3 | 0 | 1
CCC1Sc2ccc(S(=O)(=O)CCC(=O)Nc3ccc(OC(F)(F)F)cc3)cc2NC1=O (configuration not stated) | -2 | -6 | -7 | 26* | -13
N#C/C(=C/c1ccc(N2CCOCC2)o1)c1ccc(Cl)cc1 | 6 | 5 | 21* | 0 | 34
CC(C)CC(=O)Nc1nnc(S(=O)(=O)N2CCc3ccccc32)s1 | 5 | 0 | 1 | 2 | -5
Cc1ccc(Cl)cc1N1CCN(C(=O)Cc2ccc(-n3c(=O)[nH]c4ccsc4c3=O)cc2)CC1 | 34* | 2 | 6 | 4 | -5
COc1ccc(NC(=O)CN(C)CC(=O)NC2CCC(C)CC2)cc1 (configuration not stated) | 7 | 3 | . | -1 | -1
COc1ccc(S(=O)(=O)N(C)C)cc1NC(=O)Cc1c[nH]c2ccccc12 | 1 | -5 | -8 | 78* | 2
CCN(CC)CCCNC(=O)C1c2ccccc2C(=O)N(CCOC)C1c1ccc(F)cc1 (configuration not stated) | 5 | -2 | 0 | 1 | 2
Cc1cccc(NC(=O)CN2C(=O)S/C(=C\c3ccc(O)c([N+](=O)[O-])c3)C2=O)c1 | 81* | 1 | 16 | 33* | 18
COc1ccc(S(=O)(=O)N(C)c2ccc(C(=O)Nc3c(C)n(C)n(-c4ccccc4)c3=O)cc2)cc1 | 5 | 2 | 3 | 0 | 6
CC(=O)Oc1c(I)cc(I)cc1C(=O)Nc1ccc(Cl)cc1 | -23 | -13 | -1 | 61* | 17
O=C(NCCN1CCN(c2cccc(Cl)c2)CC1)Nc1ccccc1 | 12 | 4 | 1 | 7 | 0
CCCN(CC(=O)Nc1ccccc1OC)C(=O)CC1CCCC1 | 6 | -1 | . | 2 | 0
N#C/C(=C\c1ccc(-c2ccccc2[N+](=O)[O-])o1)C(=O)Nc1nc(-c2cccs2)cs1 | 12 | -13 | 6 | 29* | 19
COc1cc(C(=O)NCCCc2ccccc2)cc(OC)c1OC | 1 | 1 | -2 | 1 | 9
O=C(O)c1ccccc1-c1ccccc1C(=O)Nc1ccc(-c2nc3cc(Cl)ccc3o2)cc1 | -22 | -14 | -19 | 31* | -4
C/C(N)=C(/C#N)C(=O)CSc1nc2ccccc2c(=O)n1-c1ccc(C)c(Cl)c1 | -6 | 2 | -15 | -4 | -6
O=C1NN(c2ccccc2)C(=O)/C1=C/c1ccc(-c2ccc(C(=O)O)cc2)o1 | 2 | 0 | 10 | -4 | -7
Cc1ccc(O)c(N=CC2=C(O)c3ccccc3C2=O)c1 | -4 | 0 | 16 | 34* | 27
Clc1cccc(/C=N/Nc2nc(Cl)nc3ccccc23)c1 | 6 | -3 | -5 | 1 | 46*
SMILES | LYPLA2 inh | LYPLA1 inh | Fam108B counter | PME-1 inh | PREPL inh
COc1ccc(C(=O)c2c(C)oc3ccc(O)c(CN4CCOCC4)c23)cc1 | -4 | -5 | 3 | 2 | 7
O=c1cc(-c2ccccc2Cl)oc2c(NS(=O)(=O)c3cc(Cl)cc(Cl)c3O)ccc(O)c12 | -24 | -14 | 7 | 57* | 12
COc1ccccc1NC(=O)c1sc2nc(-c3ccco3)ccc2c1N | -6 | -10 | 10 | 70* | 8
CCCCN(C)CC(O)Cn1cc(/C=C/C(=O)c2ccc(C)cc2)c2ccccc21 (configuration not stated) | 6 | -5 | 1 | 2 | 45*
O=C(C[C@H]1C/C=C\C[C@H](NC(=O)OCC2c3ccccc3-c3ccccc32)C(=O)O[C@H](c2ccccc2)CNC1=O)N[C@H](CO)Cc1ccccc1 | . | . | . | . | 11
O=C1COc2ccc(-c3csc(NCCc4ccccc4)n3)cc2N1 | -9 | -5 | 0 | 11 | 51*
Cc1[nH]c2ccc(C(=O)NCCCN3CCCCC3)cc2c1C | -1 | 0 | 0 | -4 | 12
CCC(C)n1c(NC(=O)c2ccccc2)c(C#N)c2nc3ccccc3nc21 (configuration not stated) | -11 | -5 | -8 | -5 | 1

Source: PubChem
